# Reference: the supplement of paper PMC4709259
# Where a name gives a salt, the structure may show the parent alone. ± gives the standard deviation.
# Legend:
# [1] = system: Jurkat; experiment: mean cell size (FSC-A) relative to DMSO control (fraction of control); higher = larger cells; settings: 48 h
# Summary of the method: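 Jurkat cells at 600 cells/µl were incubated for 1 h and then treated for 48h with the Enzo Screen-Well FDA Approved Drug Library v2.0 at 25µM, with DMSO at 0.9% (v/v) final. Compounds that reduced counts below 20% of controls were retested in 10-fold dilutions down to 25nM. Cell count and mean cell size, taken as forward scatter area, were measured by flow cytometry relative to solvent-only controls. Each plate carried 6-12 controls, and values are means of 3 biological replicates.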
# [2] = system: Jurkat; experiment: cell count relative to DMSO control (fraction of control); higher = more cells (less growth inhibition); settings: 48 h
Compound,mean cell size [1],cell count [2]
Nc1nnc(-c2cccc(Cl)c2Cl)c(N)n1 [Lamotrigine] (concentration: 25 µM),1.01 ± 0.028,0.734 ± 0.16
CCC1(c2ccccc2)C(=O)NCNC1=O [Primidone] (concentration: 25 µM),1 ± 0.021,0.618 ± 0.18
CC(C)c1nc(N(C)S(C)(=O)=O)nc(-c2ccc(F)cc2)c1/C=C/[C@@H](O)C[C@@H](O)CC(=O)O [Rosuvastatin Calcium] (concentration: 25 µM),1.19 ± 0.041,0.689 ± 0.065
C=C1/C(=C\C=C2/CCC[C@]3(C)[C@@H]([C@H](C)CCCC(C)(C)O)CC[C@@H]23)C[C@@H](O)C[C@@H]1O [Calcitriol] (concentration: 25 µM),0.8848 ± 0.0063,0.893 ± 0.088
CN(C)CCc1c[nH]c2ccc(Cn3cncn3)cc12 [Rizatriptan Benzoate] (concentration: 25 µM),1.02 ± 0.039,0.844 ± 0.01
CCCNC(C)C(=O)Nc1ccccc1C (stereo unspecified) [Prilocaine·HCl] (concentration: 25 µM),1 ± 0.022,0.693 ± 0.13
CC(C)OC(=O)CCC/C=C\C[C@@H]1[C@@H](/C=C/[C@@H](O)COc2cccc(C(F)(F)F)c2)[C@H](O)C[C@@H]1O [Travoprost] (concentration: 25 µM),0.92 ± 0.022,0.668 ± 0.084
CC[C@H](C)[C@H](N)C1=N[C@H](C(=O)N[C@@H](CC(C)C)C(=O)N[C@H](CCC(=O)O)C(=O)N[C@H](C(=O)N[C@H]2CCCCNC(=O)[C@H](CC(N)=O)NC(=O)[C@@H](CC(=O)O)NC(=O)[C@H](Cc3cnc[nH]3)NC(=O)[C@@H](Cc3ccccc3)NC(=O)[C@H]([C@@H](C)CC)NC(=O)[C@@H](CCCN)NC2=O)[C@@H](C)CC)CS1 [Bacitracin] (concentration: 25 µM),0.977 ± 0.038,0.476 ± 0.09
